Measurements: PubChem BioAssay (NCATS)
Records with an inconclusive call do not appear. A structure can be active in one record and inactive in another. Active and inactive are the calls of the source. The call rests on the fitted dose curve; in most records, active means well fitted inhibition curve with a large enough effect; inconclusive means small, poorly fitted or top-dose-only effect; inactive means flat fitted curve, though single readings scatter.

Tests used:
Test in all cases: qHTS profiling for inhibitors of Plasmodium falciparum proliferation (AID 504749); further: nearly all actives have a fitted effect of over 60% in size
Settings in all cases: P. falciparum in erythrocytes, SYBR Green DNA, 72 h; series mostly up to 28.7 µM
CP315 = system: CP315
Outline: (§1)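 In a 72 h erythrocytic culture (37 C, humidified, 5% CO2) at 2.5% hematocrit and 0.3% starting parasitemia, compounds were tested; SYBR Green I in detergent lysis buffer stained parasite DNA overnight.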

CP325 = system: CP325
Outline: as §1

CP329 = system: CP329
Outline: as §1

CP335 = system: CP335
Outline: as §1

DFO2036 = system: DFO2036
Outline: as §1

DIV14 = system: DIV14
Outline: as §1

DIV17 = system: DIV17
Outline: as §1

DIV30 = system: DIV30
Outline: as §1

Dd2 = system: Dd2
Outline: as §1

ECU = system: ECU
Outline: as §1

FAB9 = system: FAB9
Outline: as §1

GB4 = system: GB4
Outline: as §1

HB3 = system: HB3
Outline: as §1

ICS = system: ICS
Outline: as §1

JCK = system: JCK
Outline: as §1

N140 = system: N140
Outline: as §1

P93_24 = system: P93_24
Outline: as §1

P94_40 = system: P94_40
Outline: as §1

PAD = system: PAD
Outline: as §1

PC15 = system: PC15
Outline: as §1

Measured: Potency
Potency means the concentration at half of the fitted maximal effect.

CC(=O)OC1CN2CCC1CC2 (stereo unspecified)
inactive: all assays above

CNC(C)C(O)c1ccc(O)cc1 (stereo unspecified)
inactive: all assays above

C[CH2][Hg][S]c1ccccc1C(=O)O
active: CP315 4.26 µM | CP325 1.69 µM | CP329 1.69 µM | CP335 1.35 µM | DFO2036 2 µM | DIV14 1.9 µM | DIV17 1.51 µM | DIV30 4.26 µM | Dd2 2.24 µM | ECU 3.16 µM | FAB9 5.62 µM | GB4 1.69 µM | HB3 2.24 µM | ICS 1.26 µM | JCK 10 µM | N140 2.24 µM | P93_24 2.82 µM | P94_40 3.16 µM | PAD 2.82 µM | PC15 4.47 µM

O=Cc1ccco1
inactive: all assays above

CCC1(C)CC(=O)NC(=O)C1
inactive: all assays above

Cn1sc(Cl)cc1=O
inactive: all assays above

COC1=CC=C2[C@H]3Cc4ccc(OC)c5c4[C@@]2(CCN3C)[C@H]1O5
inactive: all assays above

CCOC(=O)c1ccccc1C(=O)OCC
inactive: all assays above

O=C(O)C(Cl)(Cl)Cl
inactive: all assays above

CC(C)(O)C1C2OC(=O)C1C1(O)CC3OC34C(=O)OC2C14C (stereo unspecified)
inactive: all assays above

O=C(NC(=O)c1c(F)cccc1F)Nc1ccc(Cl)c(Oc2ncc(C(F)(F)F)cc2Cl)c1
inactive: all assays above

O=[N+]([O-])c1cc(I)c(O)c(I)c1
inactive: all assays above

CCC(C)(S(=O)(=O)CC)S(=O)(=O)CC
inactive: all assays above

S=C=S
inactive: all assays above

O=C(CCl)c1ccc(Oc2ccc(C(=O)CCl)cc2)cc1
inactive: all assays above

COc1ccc(OC)c(C(O)C(C)N)c1 (stereo unspecified)
inactive: all assays above

CC(N)Cc1ccc(O)cc1 (stereo unspecified)
inactive: all assays above

c1ccc2sc(SNC3CCCCC3)nc2c1
inactive: all assays above

CCCCNCC(O)c1ccc(O)cc1 (stereo unspecified)
active: JCK 1.12 µM
inactive: all other assays above

CN1c2ccccc2C(NCCCCCCC(=O)O)c2ccc(Cl)cc2S1(=O)=O (stereo unspecified)
inactive: all assays above

ClC=C(Cl)Cl
inactive: all assays above

O=C1CN(O)C(c2ccccc2)=c2cc(Cl)ccc2=N1
inactive: all assays above

NCC(O)c1cccc(O)c1 (stereo unspecified)
inactive: all assays above

O[C@H]1[C@H]2[C@H](O)CCCN2C[C@H]1O
inactive: all assays above

CC(=O)OO
inactive: all assays above

CCON=O
inactive: all assays above

S=C(S)N1CCNCC1
inactive: all assays above

C[N+]1(C)C2CCC1CC(OC(=O)c1c[nH]c3ccccc13)C2 (stereo unspecified)
inactive: all assays above

[O]=[Cd]
inactive: all assays above

O=C1CCO1
not listed: PC15
inactive: all other assays above

ClC(Cl)(Cl)Cl
inactive: all assays above

O=[N+]([O-])C(Br)(CO)CO
inactive: all assays above

O=C1CCCCC1CN1CCCCC1 (stereo unspecified)
inactive: all assays above

O=C(NCNC(=O)NC1C(=O)NC(=O)N1CO)NC1C(=O)NC(=O)N1CO (stereo unspecified)
inactive: all assays above

C=CCN(C1=NCCN1)c1c(Cl)cccc1Cl
inactive: all assays above

O=CC=O
inactive: all assays above

C=CCN1CCC23c4c5ccc(O)c4O[C@H]2C(=O)CC[C@@]3(O)C1C5 (stereo partly specified)
inactive: all assays above

COc1ccc2c3c1O[C@H]1C(=O)CC[C@H]4[C@@H](C2)N(C)CC[C@]314
inactive: all assays above

O=c1[nH]c(=O)n(Cl)c(=O)n1Cl
inactive: all assays above

ClCC1CO1 (stereo unspecified)
inactive: all assays above

c1ccc2cc(CC3=NCCN3)ccc2c1
not listed: DIV14 | GB4
inactive: all other assays above

FC(F)OC(F)(F)C(F)Cl (stereo unspecified)
inactive: all assays above

[O]=[Cr](=[O])([OH])[O][Cr](=[O])(=[O])[OH]
inactive: all assays above

CC(Cc1ccccc1)NC=O (stereo unspecified)
inactive: all assays above

CC(=O)O[C@H]1CC[C@H]2[C@@H]3CCC4=CC(=O)CCC4=C3C=C[C@]12C
not listed: GB4 | P94_40
inactive: all other assays above

ClC1C(Cl)C(Cl)C(Cl)C(Cl)C1Cl (stereo unspecified)
not listed: DIV14
inactive: all other assays above

O=P(O)(O)C(Cl)(Cl)P(=O)(O)O
inactive: all assays above

CNC1(c2ccccc2Cl)CCCCC1=O (stereo unspecified)
9.53 µM (active) and inactive: DIV14
active: DIV17 13.5 µM | GB4 12 µM
not listed: Dd2 | PAD
inactive: all other assays above

[N-]=[N+]=CC(=O)OCC(N)C(=O)O (stereo unspecified)
inactive: all assays above

CC(C)CCON=O
inactive: all assays above

CNC(=O)OCC[N+](C)(C)C
inactive: all assays above

O=[N+]([O-])c1ccc(F)c([N+](=O)[O-])c1
inactive: all assays above

O=C(OCCN1CCCCC1)C(O)(c1ccccc1)c1ccccc1
inactive: all assays above

CC[N+](C)(CC)CCOC(=O)C(O)(c1ccccc1)c1ccccc1
inactive: all assays above

N#CN
not listed: DIV30
inactive: all other assays above

O=C(CS(=O)C(c1ccccc1)c1ccccc1)NO (stereo unspecified)
inactive: all assays above

CCCC(C)(COC(N)=O)COC(=O)NC1CC1 (stereo unspecified)
inactive: all assays above

CCC1(c2ccccc2)C(=O)NC(=O)NC1=O
inactive: all assays above

N#CC1(N2CCCCC2)CCCCC1
inactive: all assays above
